Assay outcomes: PubChem BioAssay, The Scripps Research Institute Molecular Screening Center
A selection: hits, their analogues and other compounds. The true share with any hit is near 3.5%.
TEAD-YAP block = TEAD-YAP interaction inhibition | HEK-TIYL cells, TEAD-Gal4/YAP UAS-luciferase luminescence | inhibition, % at 9.12 µM | actives 1.4% (n = 640,000); in the data active = inhibition above about 32%
GPR151 ag = activates the human receptor GPR151; Q8TDV0; PathHunter beta-arrestin GPR151 cells, luminescence; activation, % at 11.2 µM; actives 1% (n = 650,000); in the data active = activation above about 4.9%
Target sequence (Q8TDV0 whole entry, looked up): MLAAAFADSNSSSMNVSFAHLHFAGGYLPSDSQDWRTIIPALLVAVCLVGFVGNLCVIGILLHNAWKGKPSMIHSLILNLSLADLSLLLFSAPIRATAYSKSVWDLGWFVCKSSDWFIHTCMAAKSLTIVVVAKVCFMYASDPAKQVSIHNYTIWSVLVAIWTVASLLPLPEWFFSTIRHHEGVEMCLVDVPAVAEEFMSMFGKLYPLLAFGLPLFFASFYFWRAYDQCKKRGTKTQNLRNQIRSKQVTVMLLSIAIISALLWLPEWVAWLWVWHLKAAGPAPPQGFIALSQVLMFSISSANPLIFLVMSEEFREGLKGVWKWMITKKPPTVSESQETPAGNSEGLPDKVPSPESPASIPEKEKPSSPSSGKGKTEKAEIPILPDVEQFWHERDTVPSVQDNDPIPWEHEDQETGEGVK
FBW7 activator = human FBW7 E3 ligase activation, primary screen; normalized activity (activation), % at 26.1 µM; actives 0.13% (n = 650,000); AlphaScreen FBW7–phospho-cyclin E peptide binding, activator screen; in the data active = normalized activity above about 1.9%;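 also: purified mutant Fbw7 with reduced substrate affinity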
MITF primary = blocks human microphthalmia-associated transcription factor; AlphaScreen MITF homodimerization, bead proximity signal; inhibition, % at 2.6 µM; actives 0.91% (n = 650,000); AID 1259374; in the data active = inhibition above about 50%
Large screens that a line does not name were inactive.

Cc1c(N/N=C(\C#N)C(=O)c2ccccc2)c(=O)n(-c2ccccc2)n1C	none
CC(=O)N1CCCN(c2nc(CN(C)C(C)c3cccs3)nc3c(C)cccc23)CC1 (stereo not given)	none
N#Cc1ccccc1NC(=O)c1ccc(S(=O)(=O)N2CCCC2)cc1	none
CC(C)n1cnc2c(NCc3nc4ccccc4[nH]3)nc(N3CCN(c4ccccn4)CC3)nc21	TEAD-YAP block 72
O=C(Cn1cncn1)N/N=C/c1ccc(Br)cc1	none
NS(=O)(=O)c1cccc(NS(=O)(=O)c2cccc([N+](=O)[O-])c2)c1	FBW7 activator 4.6
O=c1oc2c3c(ccc2c2c1CCC2)OCN(c1cccc(C(F)(F)F)c1)C3	none
COc1ccc(S(=O)(=O)N(Cc2ccccc2)c2ccccc2C(=O)NCc2ccncc2)cc1	TEAD-YAP block 56
CCCOc1ccc(/C=C2/C(=O)ON=C2C)cc1OC	none
FC(F)(F)c1cccc(-c2cnc3ccc(NCCCN4CCOCC4)nn23)c1	FBW7 activator 1.9
Cc1ccc2nc(N3CCN(C=O)CC3)nc(-c3ccccc3)c2c1	FBW7 activator 2.1
Cc1[nH]nc2c1C(c1ccc(Cl)cc1Cl)C(C#N)=C(N)O2 (stereo not given)	none
COC(=O)c1cc(NC(=O)c2ccc([N+](=O)[O-])cc2)cc(C(=O)OC)c1	none
Clc1cccc(OCCn2cncn2)c1Cl	none
COc1ccc(C2CC(=O)Nc3cc4c(cc32)OCO4)cc1O (stereo not given)	none
Cc1ccc(Cn2c(=O)[nH]c3cccnc3c2=O)cc1	none
CCOc1ccc(-n2c(=S)sc3c2nc(SCC(=O)NCc2ccccc2)n2c4ccccc4nc32)cc1	none
CC(=O)NC1(c2ccccc2)CCN(C(=O)C2CC2)CC1	none
O=C(Nc1ccc(N2CCOCC2)cc1)c1cccc(Cl)n1	TEAD-YAP block 60.4
COc1ccccc1C(=O)Nc1nnc(-c2ccc(F)cc2)o1	none
COC(=O)C1CCN(Cc2ccc3c(c2)CN(C(=O)C2CC24CCCCC4)CCO3)CC1 (stereo not given)	none
C/C(=C\C(=O)O)C(=O)Nc1ccc(N2CCOCC2)cc1	MITF primary 53.1
CCCNc1nc(-c2ccccc2)nc2c1ncn2-c1ccsc1	none
CC1=CSC2=NC(=O)/C(=C/c3cc(C)n(-c4ccccc4C)c3C)C(=N)N12	TEAD-YAP block 68.3
COc1ccc(CCCC(=O)N/N=C/c2cccc(OC)c2O)cc1C	TEAD-YAP block 42.3
COc1cc([N+](=O)[O-])cc(/C=C2\SC(=Nc3ccc(F)cc3)NC2=O)c1O	none
CC[C@@]1(O)C(=O)OCc2c1cc1n(c2=O)Cc2cc3cc(O)ccc3nc2-1	TEAD-YAP block 84
CS(=O)(=O)c1cccc(-c2ccnc(Nc3ccc(-n4cnc(N5CCC(O)CC5)n4)cc3)n2)c1	TEAD-YAP block 41.7
Cc1cc(/C=C2\SC(=O)N(C)C2=O)c(C)n1-c1ccc(O)cc1	TEAD-YAP block 79
O=C(N/N=C\c1ccccc1O)c1cnccn1	MITF primary 59
CCOc1ccccc1C(=O)NCC(c1ccc2c(c1)CCN2C)N1CCN(C)CC1 (stereo not given)	none
O=C(NCc1ccco1)c1ccc2cncc(-c3cc4ccccc4o3)c2n1	TEAD-YAP block 54.2
COCCNC(=O)c1ccc2nc(N3CCOCC3)sc2c1	none
Cc1sc2ncn(-n3cccc3)c(=O)c2c1-c1ccccc1	none
CC(NC(=O)CCCn1c(=O)[nH]c2ccsc2c1=O)C12CC3CC(CC(C3)C1)C2 (stereo not given)	none
Cc1ccc(C2=CC(c3c(C)nn(-c4ccc(F)cc4)c3Cl)n3nnnc3N2)cc1 (stereo not given)	none
Nc1oncc1-c1ccc(NC(=O)C2COc3ccccc3C2)cc1 (stereo not given)	none
CC(C)(C)C(=O)Nc1ccc2nn(-c3ccccc3)nc2c1	TEAD-YAP block 82
CCc1ccc(CN2CCN(C3CCCC3)CC2)cc1	none
CC(=O)c1ccc(N2CCN(C(=O)c3ccc4c(c3)OCO4)CC2)cc1	none
Nc1nonc1C(=O)N/N=C/c1cc(Cl)cc(Cl)c1O	MITF primary 68.2
O=C(Oc1cccc2ccccc12)N1CCN2C(=O)[C@@H]3CSCN3C(=O)[C@H]2C1	TEAD-YAP block 35
Cc1c(C(=O)C(=O)NCc2ccccc2)c2ccccc2n1C	none
CC(=O)c1c(C)[nH]c(C(=O)OCC(=O)Nc2nc(-c3ccc(C)cc3)cs2)c1C	TEAD-YAP block 36.7
O=C(NCc1ccco1)/C(=C/c1ccc(Cl)cc1)NC(=O)c1ccccc1	none
CN(CCc1ccccn1)Cc1cccc([N+](=O)[O-])c1	none
OC(COCc1ccc(Cl)cc1)CN1CCN(Cc2ccc3c(c2)OCO3)CC1 (stereo not given)	none
Cc1ccc(-c2cc(C(=O)N/N=C/c3cccc(O)c3)[nH]n2)cc1	TEAD-YAP block 34.6
NNC(=O)/C(=C\c1cccs1)NC(=O)c1ccccc1	TEAD-YAP block 33
O=c1c(-c2ccc(Cl)cc2)c(N2CCN(c3ccccc3F)CC2)c1=O	TEAD-YAP block 42
Oc1ccc(-c2ccc(Nc3c(F)cccc3F)nc2)cc1	none
Cc1nc2ccccc2n1CC(O)COc1ccc2ccccc2c1 (stereo not given)	none
COc1ccc(-c2nc(C(=O)Nc3ccc(NC(C)=O)cc3)cs2)cn1	none
CC(=O)N1/C(=C/c2ccc(N(C)C)cc2)C(=O)c2ccccc21	TEAD-YAP block 46.2
CC(=O)Nc1ccc(Oc2ccc3c(c2)C(=O)N(c2ccc(C)cc2)C3=O)cc1	none
Cc1cc(S(=O)(=O)O)c(C(C)C)cc1N	FBW7 activator 4.1
COc1cccc(/C=N/NC(=O)c2ccc(N(C)S(=O)(=O)c3ccccc3)cc2)c1O	TEAD-YAP block 80
COc1ccc(-c2coc3cc(O)ccc3c2=O)c(O)c1O	MITF primary 80.3
O=c1/c(=C/c2cc(Cl)ccc2OCc2c(F)cccc2Cl)sc2nc3ccccc3n12	none
Cc1cc(C)nc(SCC(=O)NC(C)(C)C)n1	none
CC1=NN(c2cccc(C(=O)O)c2)C(=O)/C1=C\c1ccc(-c2ccc(Cl)c(C(=O)O)c2)o1	MITF primary 74
Nc1nnc(CC(=O)N/N=C\c2ccc(O)c(O)c2)s1	MITF primary 52
COc1ccc(C(=O)NCCCOC(C)C)c(OC)c1	none
COc1ccc(Cl)cc1C(=O)NCc1ccc2c(c1)cc(C)n2C	TEAD-YAP block 44
CC1CCCN(C(=O)Cn2nc(Cc3cccnc3)c3ccccc3c2=O)C1 (stereo not given)	none
CCc1ccc(C2C(C(=O)OC(C)C)=C(C)NC3=C2C(=O)CC(c2cccs2)C3)s1 (stereo not given)	none
CC(=N/O)/C(C)=N\NC(=O)c1ccccn1	TEAD-YAP block 45
O=C(N/N=C/c1ccc(O)cc1)c1ccccn1	none
N#C/C(=C/c1ccc(-c2ccc([N+](=O)[O-])cc2)o1)C(N)=O	FBW7 activator 2.4
COc1cccc(C(=O)N2CCN(Cc3cc(OC)ccc3OC)CC2)c1	none
